The full ranking holds about 9,900 sequences; the median of “r (bound/input frequency ratio)” is about 0.7, and the highest 2% start at about 6.5. The full list was thinned out, with the highest values kept by preference.
B1: ENSMUSG00000061578.893|Ksr2 (ssRNA)
RNA: GGGAGUUCUACAGUCCGACGAUCGCUUCGAUAUCCGCAUGCUAGGCCAUCAGGGCCCCAUUCUGAGGUCCUGGGACACUACCCAAACCCUAGCACUCUCCCAGUGACUCUCCUAUGAGUACAUAUGCCAUCCUGCUUCCUUUGUGGCAAAACCCUGGGUCACCCAGAGACAGAUUUCCCAGAAUCCCUGGGCCACUUCUCAAUUCUACCCAUGACAGACAUGUCCCAUCCAUGAGCCCAGAUAGUCAAAGACUUCAGCACAAGGGUGUUUAGAGUAGGCAGUGUGGAAGUAUCAAUAAGGUUACUCUUGCGGUCGCACUAGUGUGGAAUUCUCGGGUGUCAAGG
B2: ENSMUSG00000061578.293|Ksr2 (ssRNA)
RNA: GGGAGUUCUACAGUCCGACGAUCGCUUCGAUAUCCGCAUGCUAUAAGCAUCUUAGAGUUUCUCUUUUCUCUUUAAUUGCAUCAGGACCCCUUUGGUCCAUGUACCCCGGUCUCUGUCACAUGCCUUUGUAUCUUGGAGGAAGUAAGAGAGGAGAGAGCCAGGGAGGGCUGAAGCUCUGGGACCCUGAAGUGUCCCCCGGGAACUGGGACUCACUCAUCUUCUCCUGUUUGUAGCUCAAUGACCCAGUGGGUCACAGUUCUAGGCGCUCCAAGGAAGCCAGGGGAGGGGGACUCCUCAGGAAGGCUCUUGCGGUCGCACUAGUGUGGAAUUCUCGGGUGUCAAGG
B3: ENSMUSG00000042529.251|Kcnj12 (ssRNA)
RNA: GGGAGUUCUACAGUCCGACGAUCGCUUCGAUAUCCGCAUGCUAAAUUUCUAAUCUAGGAGAUUCCCCUAGGACCCGCUGCAGAGGCAUGGGCUCCUCUGUGGUCCUGGCCAGACCUCUGCCCCCAAAUCUCACUGACUGUUCUAGCCUUGGCCUUGGGGCCUAAGGGUGCAUUCAGCCUGGGUGUGCUUACCUGCCACUCACCUCUCUAUCUAGUUGUCGAGUCUAGGGAAGGGCAGAGGGUGGGUCCUGGCCACUGGGUGCCACUGUGGGAGCCGGGGCACCUGUCAUUCUUUCUGAGUAGGCUCUUGCGGUCGCACUAGUGUGGAAUUCUCGGGUGUCAAGG
B4: ENSMUSG00000031028.344|Tub (ssRNA)
RNA: GGGAGUUCUACAGUCCGACGAUCGCUUCGAUAUCCGCAUGCUAGGUUGACAAGUUUAAGGUUGAACAGGCUGAUUUCUGGAAUCUCAUGAGUGGAGGGGACCCUGGUGGUUAAGAGCGGAACUGGAAGCACAAUGGAAAACUCUUGGACUCUGCUCUCUGCUUUACCACACACAAAAAAGAGGGUUCUUGGCUAUUUGAAUAUAAAGUUGGUAGCACCAGGAAAUAGGCUGAACUUUGUAGCCCACUGUGGAAAGGAGCAGCCUCAGCACAAACCCCUCUGUCGGGCCCUGAGUGACAAGACCCUCUUGCGGUCGCACUAGUGUGGAAUUCUCGGGUGUCAAGG
B5: ENSMUSG00000058297.296|Spock2 (ssRNA)
RNA: GGGAGUUCUACAGUCCGACGAUCGCUUCGAUAUCCGCAUGCUAAGAGAAUGAGAGAGAGAAUACCCGAGGGCCACCCUGAUGCCCAGGAAGAGUGAGGGCAGCCCCCUGUGUGGUGGAAGAGGCUGGGCAGCUAGCUACUGGGGACCUUGUGCUGAGGCUUCCAGGACAAAGCCCCAGUCUGGCUCUCCCCCAGCCUCUCAGGGGCACUGGCUGGUCACAUCCACUGAGUAUUGAUCGGUUGGACUUUAGGGAAGAGCCUCCUCCUUCCCAUUCCUUUCUGCCACCCUGGAAUGGCCACCUUACUCUUGCGGUCGCACUAGUGUGGAAUUCUCGGGUGUCAAGG
B6: ENSMUSG00000058297.295|Spock2 (ssRNA)
RNA: GGGAGUUCUACAGUCCGACGAUCGCUUCGAUAUCCGCAUGCUAAAUGAGAGAGAAUGAGAGAGAGAAUACCCGAGGGCCACCCUGAUGCCCAGGAAGAGUGAGGGCAGCCCCCUGUGUGGUGGAAGAGGCUGGGCAGCUAGCUACUGGGGACCUUGUGCUGAGGCUUCCAGGACAAAGCCCCAGUCUGGCUCUCCCCCAGCCUCUCAGGGGCACUGGCUGGUCACAUCCACUGAGUAUUGAUCGGUUGGACUUUAGGGAAGAGCCUCCUCCUUCCCAUUCCUUUCUGCCACCCUGGAAUGGCCCUCUUGCGGUCGCACUAGUGUGGAAUUCUCGGGUGUCAAGG
B7: ENSMUSG00000058297.294|Spock2 (ssRNA)
RNA: GGGAGUUCUACAGUCCGACGAUCGCUUCGAUAUCCGCAUGCUAAGAGAGAAUGAGAGAGAAUGAGAGAGAGAAUACCCGAGGGCCACCCUGAUGCCCAGGAAGAGUGAGGGCAGCCCCCUGUGUGGUGGAAGAGGCUGGGCAGCUAGCUACUGGGGACCUUGUGCUGAGGCUUCCAGGACAAAGCCCCAGUCUGGCUCUCCCCCAGCCUCUCAGGGGCACUGGCUGGUCACAUCCACUGAGUAUUGAUCGGUUGGACUUUAGGGAAGAGCCUCCUCCUUCCCAUUCCUUUCUGCCACCCUGGACUCUUGCGGUCGCACUAGUGUGGAAUUCUCGGGUGUCAAGG
B8: ENSMUSG00000028439.233|Fam219a (ssRNA)
RNA: GGGAGUUCUACAGUCCGACGAUCGCUUCGAUAUCCGCAUGCUACACCGACAGAGUCUUUUCAUACCAGAAGGAAUUUCUUCACAGGAGUUUCUGCAAAAGACUAUGACAUCUGUGUGUCUGUGGUCUCACGAGGUACCUGGAGGUGUAUGUGCACGGACAUGGGAAGUACGUGAAGAUUUAUUUCGGGAAAAGUGGUGUGUGUGUAGCUGUACUGGGUGUCAUGUAUGCUGUUGCUUCUGCUGCUGGUCUGGUCUGAGGGAGGAAAGCUGAGGCUGUAGCUCAGUGAGAUGGUGGCUCUCCCACUCUUGCGGUCGCACUAGUGUGGAAUUCUCGGGUGUCAAGG
B9: ENSMUSG00000058297.20|Spock2|131:135;139:152;161:172;186:192;201:210;216:241 (ssRNA)
RNA: GGGAGUUCUACAGUCCGACGAUCGCUUCGAUAUCCGCAUGCUACCUCGGCAGGCCAGGGUGCCGACGGCCAGAAAGACAGGCCAGAAGAGACCUGGACAACAGCAGGCAACUUAGCAAAUGGAUCCGGAAGUCAGUGCGGAGGACCCUGGCUCCAGUGGGGGAGGACUGGGGACACACGCUACACACAUACACACAUAUGAGAACACACACAUACAUGUGAGAUGUGACACACACAUGUGAGAACACACAUACUGAGAACACACACACACACACACACACACACAUGUGAGUCACCCAAAGGUCUCUUGCGGUCGCACUAGUGUGGAAUUCUCGGGUGUCAAGG

The binders below were run against TDP-43 (Homo sapiens, UniProt Q13148 1-414) (assay: RNA Bind-n-Seq with designed 260-mer pool; 25 mM Tris-HCl, 150 mM KCl, 3 mM MgCl2, BSA (printed 500 mg/mL), 20 units/mL SUPERase IN; pH not stated; 500 nM RNA pool, 1 h, 4 C; TDP-43 5, 50, 500 nM; high values mean tight binding). Conditions: protein: recombinant; tags: SBP (GST cleaved off with PreScission; pGEX-GST-SBP).
Chain of TDP-43 (Q13148 whole entry): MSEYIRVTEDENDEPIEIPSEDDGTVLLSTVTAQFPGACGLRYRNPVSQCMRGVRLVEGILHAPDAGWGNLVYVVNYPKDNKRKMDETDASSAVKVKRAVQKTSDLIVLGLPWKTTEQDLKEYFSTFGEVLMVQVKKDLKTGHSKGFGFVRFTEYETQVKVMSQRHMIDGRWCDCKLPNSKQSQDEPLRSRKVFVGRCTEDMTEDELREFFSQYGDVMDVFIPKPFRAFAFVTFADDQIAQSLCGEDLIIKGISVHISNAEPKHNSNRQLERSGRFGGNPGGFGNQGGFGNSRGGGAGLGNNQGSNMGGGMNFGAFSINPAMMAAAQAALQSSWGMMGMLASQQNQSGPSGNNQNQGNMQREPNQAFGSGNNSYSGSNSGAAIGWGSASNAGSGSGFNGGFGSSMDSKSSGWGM
Procedure, shortened: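 For each oligo, R gives binding as its mapped-read-normalized abundance after pulldown divided by its abundance in input. Bead-captured SBP-tagged TDP-43 (5, 50 or 500 nM) was incubated with 500 nM of an in vitro-transcribed 260-nt 3′ UTR oligo pool for 1 h at 4 °C in 25 mM Tris-HCl, 150 mM KCl, 3 mM MgCl2, BSA and SUPERase IN on streptavidin beads. Washed, biotin-eluted RNA was reverse transcribed, PCR-amplified and sequenced.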

Binder | binding signal
B1 | 0.438 R (bound/input frequency ratio)
B2 | 0.535 R (bound/input frequency ratio)
B3 | 0.996 R (bound/input frequency ratio)
B4 | 0.993 R (bound/input frequency ratio)
B5 | 9.19 R (bound/input frequency ratio)
B6 | 3.63 R (bound/input frequency ratio)
B7 | 2.14 R (bound/input frequency ratio)
B8 | 3.93 R (bound/input frequency ratio)
B9 | 1.82 R (bound/input frequency ratio)

From PMC12864922, “TDP-43 directly inhibits mRNA accumulation in neurites through modulation of mRNA stability”
